# Test results taken from the supplement of paper PMC3334620.
# Whole data set: some 33,000 sequences, median “E-score (-0.5 to 0.5)” near -0.041, cut for the highest 2% near 0.37. The list comes from a sample in which the highest values are over-represented; it also holds similar and randomly drawn sequences.
# Target: T1, Ecm22 (UniProt Q05958)
# T1 sequence: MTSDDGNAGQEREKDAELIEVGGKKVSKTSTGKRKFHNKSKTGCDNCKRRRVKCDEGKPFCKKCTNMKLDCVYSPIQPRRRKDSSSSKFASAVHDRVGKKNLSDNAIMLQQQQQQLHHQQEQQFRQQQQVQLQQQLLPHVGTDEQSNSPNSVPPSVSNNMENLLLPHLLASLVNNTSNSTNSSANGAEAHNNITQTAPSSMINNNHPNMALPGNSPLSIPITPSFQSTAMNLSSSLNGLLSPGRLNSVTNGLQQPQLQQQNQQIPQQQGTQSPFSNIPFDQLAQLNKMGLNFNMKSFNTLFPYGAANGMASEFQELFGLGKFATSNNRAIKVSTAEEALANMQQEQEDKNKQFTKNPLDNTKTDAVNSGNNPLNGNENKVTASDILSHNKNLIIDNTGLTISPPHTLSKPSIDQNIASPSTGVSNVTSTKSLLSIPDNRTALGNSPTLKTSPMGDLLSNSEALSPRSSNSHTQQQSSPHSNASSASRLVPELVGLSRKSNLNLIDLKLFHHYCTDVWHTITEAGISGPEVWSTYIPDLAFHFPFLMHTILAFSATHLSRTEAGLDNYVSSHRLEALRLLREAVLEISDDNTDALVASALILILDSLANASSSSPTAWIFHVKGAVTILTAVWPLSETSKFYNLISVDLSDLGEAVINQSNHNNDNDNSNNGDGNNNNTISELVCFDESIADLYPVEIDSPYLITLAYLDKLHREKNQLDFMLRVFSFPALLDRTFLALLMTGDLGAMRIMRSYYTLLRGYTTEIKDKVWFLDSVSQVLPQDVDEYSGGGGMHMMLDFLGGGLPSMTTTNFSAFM
# Experiment: PBM E-score (8-mer binding enrichment) (E-score (-0.5 to 0.5)); higher = stronger / more preferred TF binding
# Settings: protein concentration: 200 nM; construct: GST-full length
# Description: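 Universal 'all 10-mer' protein binding microarrays (Agilent AMADID 015681) probed with GST-tagged S. cerevisiae TFs (full-length or DBD) made by in vitro transcription/translation (PURExpress), about 100-200 nM. Bound TF was detected with fluorescent anti-GST. Each ungapped 8-mer (which stands for itself and its reverse complement) is scored by the PBM enrichment score (E-score), a modified Wilcoxon-Mann-Whitney statistic from -0.5 to +0.5, computed with the Universal PBM Analysis Suite. Scale: above 0.35 generally sequence-specific binding.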
row,Sequence,PBM E-score
1,CCTCGCAG,0.0132
2,ACGCTACA,-0.0355
3,TATATCGA,0.131
4,GCTTTTGA,-0.115
5,GGCGTAAC,-0.0339
6,CGTACTAA,0.341
7,CTTACCTA,-0.117
8,CGAAGGAG,0.129
9,AAAGCCTG,-0.228
10,AACGAGTC,0.419
11,GTTTCGAA,-0.00209
12,GCCGTAGA,0.213
13,CTAAGCGA,0.385
14,GACGACCC,-0.108
15,ATCGATGA,-0.0837
16,CCGTACGC,0.324
17,GAAGTCCC,-0.172
18,AGTGTACC,-0.059
19,CACGAACC,0.0995
20,CGATCGTA,0.437
21,CGTTCATC,0.354
22,ATTTGCGG,0.0753

row,Sequence,PBM E-score
1,ACCGTACA,0.371
2,AAAAACTG,-0.116
3,CAACGAGC,0.336
4,CTACGGTC,0.0518
5,AACGTACC,0.297
6,CCCCGAAC,-0.0375
7,GAAACGAA,0.414
8,ATTCTAAC,-0.0713
9,AGTATACG,0.433
10,AACTCGTA,0.47
11,CGTACACG,0.382
12,CTAATGAG,-0.0357
13,AGCGAGGG,0.249
14,CTACTGCA,-0.158
15,GTCGTAAA,0.473
16,ACTTTACG,0.394
17,ATCGGTTA,0.362
18,AGTACCAT,0.0273
19,CTTAACGC,-0.0209
20,AGGGAACC,0.00984
21,CGTACTTA,0.375
22,CACGTAGA,-0.0914

row,Sequence,PBM E-score
1,CCGAACCA,-0.0831
2,TATACGCA,0.415
3,CTAACGAG,0.331
4,CGTGGACC,-0.108
5,CACGACTA,-0.0786
6,AGTCGTCG,0.01
7,GAAACGCC,0.0403
8,GAATCGCA,-0.0229
9,AGAGTACG,0.257
10,AATTCAGT,-0.189
11,CGGATTTC,0.0823
12,GGCGTAGA,0.0225
13,GTATCGTA,0.421
14,GCACGAAC,0.222
15,ATCATAGC,-0.0799
16,ACCCCAGT,-0.0793
17,CATAGGAC,-0.091
18,GCGAGTTA,0.191
19,CGAGGACA,0.0726
20,TATCGTAA,0.363
21,AAGGTACC,-0.0364
22,CGGTTCGC,0.151

row,Sequence,PBM E-score
1,CTCTCGAA,-0.0852
2,TACGACCA,0.449
3,GGTTAAAC,0.116
4,AGATCGTC,-0.0821
5,ACACCGTA,0.313
6,AACGGTTA,0.27
7,ATAAGCGA,0.332
8,AGCGCCGC,-0.188
9,AAGAAAAC,0.0702
10,GACCGTAC,0.362
11,AGTAAAGA,-0.225
12,ACCTGGCT,-0.059
13,GGACGACC,-0.107
14,CGAACGAC,0.389
15,AGGAACCG,0.0955
16,GGTTCGAC,0.0422
17,AACTGCAA,-0.138
18,TCTATGCA,-0.148
19,AGCGAGCG,0.345
20,CCGTCGTC,0.0655
21,ACCGAGCT,0.235
